# Laboratory results: the supplement of paper PMC7858590
# System: human monocyte-derived macrophages (polarized)
# Assay: cell shape (eccentricity) Z-score vs DMSO control; higher = more elongated, M2-like morphology
# Settings: 5 µM; 24 h; macrophage state: M1-polarized (IFNg + TNFa), cytokines present during treatment
# Protocol: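 Primary-screen hits were rescreened on polarized hMDMs with the differentiating cytokines (IL-4 + IL-13 or IFNg + TNFa) kept in the medium during treatment with compound at 5 uM for 24 h. The eccentricity Z-score vs DMSO wells is averaged over experiments.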
row,Compound,cell shape (Z-score)
1,COc1cc2ccc(=O)oc2c2ccoc12,8.59
2,C[C@]12CC[C@@H](O)C[C@@H]1CC[C@@H]1[C@@H]2CC[C@]2(C)[C@@H](C(=O)CO)CC[C@@H]12,3.05
3,CN1[C@@H]2CC[C@H]1C[C@@H](OC(c1ccccc1)c1ccccc1N)C2 (stereo partly drawn),-3.5
4,CCCCCCCCCCCCCC(=O)O[C@@H]1[C@@H](C)[C@@]2(O)[C@@H](C=C(CO)C[C@]3(O)C(=O)C(C)=C[C@@H]23)[C@@H]2C(C)(C)[C@]12OC(C)=O,-6.25
5,COc1cc([C@@H]2c3cc4c(c(O)c3C[C@H]3COC(=O)[C@@H]32)OCO4)cc(OC)c1OC,3.15
6,CC(C)=CC1C(C(=O)OCc2coc(Cc3ccccc3)c2)C1(C)C (stereo not drawn),8.88

# Same assay, conditions: 5 µM; 24 h; macrophage state: M2-polarized (IL-4 + IL-13), cytokines present during treatment
row,Compound,cell shape (Z-score)
1,C=C1[C@@H](C)[C@H]2[C@H](Cc3ccccc3)NC(=O)[C@]23OC(=O)/C=C/[C@H](O)CCC[C@@H](C)C/C=C/[C@H]3[C@@H]1O,-29.4
2,CC(=O)O[C@H]1CC[C@@]2(C)[C@H](CC[C@@H]3[C@@H]2CC[C@]2(C)[C@@H](C4=CC(=O)OC4)[C@@H](OC(C)=O)C[C@]32O)C1,-23.5
